Results as given in PubChem BioAssay (Tox21).
Results filed as inconclusive are left out. The source made the active and inactive calls. Unless noted, the call rests on the fitted dose curve; in most records, active means well fitted curve in the direction sought with a large enough effect in the repeat runs; inconclusive means weak or mixed curves; inactive means no such curve, though single readings can be large; an effect the other way counts as inactive or inconclusive.

Columns and labels:
[1] = qHTS assay to identify aromatase inhibitors - cell viability counter screen (AID 743084);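 further: cells stimulated with testosterone during compound exposure; nearly all actives have a fitted effect of over 55% in size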
[2] = molecular target: Aryl hydrocarbon receptor (Homo sapiens) (UniProt P35869); test: qHTS assay to identify small molecule that activate the aryl hydrocarbon receptor (AhR) signaling pathway (AID 743085); further: nearly all actives have a fitted effect of over 15% in size; further: potency means the concentration at half of the fitted maximal effect;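 on activation: HG2L7.5c1 human HepG2 liver cells with stably integrated DRE-driven firefly reporter; series mostly up to about 70 µM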
Aryl hydrocarbon receptor (Homo sapiens), sequence (P35869 whole entry, looked up): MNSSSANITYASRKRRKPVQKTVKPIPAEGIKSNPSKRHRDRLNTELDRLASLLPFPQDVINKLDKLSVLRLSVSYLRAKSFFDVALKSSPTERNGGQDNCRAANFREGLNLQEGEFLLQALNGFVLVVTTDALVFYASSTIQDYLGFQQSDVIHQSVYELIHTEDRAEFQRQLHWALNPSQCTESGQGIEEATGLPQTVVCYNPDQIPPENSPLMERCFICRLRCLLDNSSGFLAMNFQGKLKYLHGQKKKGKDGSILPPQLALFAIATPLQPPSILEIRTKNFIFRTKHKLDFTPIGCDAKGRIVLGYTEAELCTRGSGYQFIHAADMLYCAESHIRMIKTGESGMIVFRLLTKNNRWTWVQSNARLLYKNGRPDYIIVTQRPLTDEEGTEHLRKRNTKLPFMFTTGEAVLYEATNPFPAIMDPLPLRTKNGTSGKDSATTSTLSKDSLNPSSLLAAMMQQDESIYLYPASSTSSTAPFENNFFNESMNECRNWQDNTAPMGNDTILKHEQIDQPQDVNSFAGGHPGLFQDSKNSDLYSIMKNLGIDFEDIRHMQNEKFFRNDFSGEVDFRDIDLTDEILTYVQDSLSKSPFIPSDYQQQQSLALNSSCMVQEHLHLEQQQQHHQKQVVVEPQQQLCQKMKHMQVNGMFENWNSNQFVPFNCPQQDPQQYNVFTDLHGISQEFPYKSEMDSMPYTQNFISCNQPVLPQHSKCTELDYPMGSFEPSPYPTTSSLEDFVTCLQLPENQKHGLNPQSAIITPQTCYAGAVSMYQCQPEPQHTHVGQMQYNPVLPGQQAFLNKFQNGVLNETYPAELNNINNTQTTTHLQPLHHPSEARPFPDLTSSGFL
Procedure, shortened: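 Luminescence read-out: ONE-Glo reagent, 30 min at room temperature, in HG2L7.5c1 HepG2 reporter cells treated 24 h at 37C. Viability was measured beforehand by CellTiter-Fluor fluorescence after 30 min at 37C.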

[3] = qHTS assay to identify small molecule that activate the aryl hydrocarbon receptor (AhR) signaling pathway - cell viability counter screen (AID 743086);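 further: HepG2 liver cells carrying the AhR DRE luciferase reporter; series mostly up to about 70 µM; nearly all actives have a fitted effect of over 45% in size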
Procedure, shortened: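 Cytotoxicity counter screen: CellTiter-Fluor signal (30 min, 37 C) in 4000 HepG2 cells/well carrying the DRE-luciferase reporter, following 24 h compound exposure at 37 C.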

[4] = molecular target: Peroxisome proliferator-activated receptor gamma (Homo sapiens) (UniProt P37231); test: qHTS assay to identify small molecule agonists of the peroxisome proliferator-activated receptor gamma (PPARg) signaling pathway (AID 743094; active means well fitted activation curve with a large enough effect in the signal ratio in the repeat runs, not every such curve was filed as active; the % refers to the signal ratio)
Peroxisome proliferator-activated receptor gamma (Homo sapiens), sequence (P37231 whole entry, looked up): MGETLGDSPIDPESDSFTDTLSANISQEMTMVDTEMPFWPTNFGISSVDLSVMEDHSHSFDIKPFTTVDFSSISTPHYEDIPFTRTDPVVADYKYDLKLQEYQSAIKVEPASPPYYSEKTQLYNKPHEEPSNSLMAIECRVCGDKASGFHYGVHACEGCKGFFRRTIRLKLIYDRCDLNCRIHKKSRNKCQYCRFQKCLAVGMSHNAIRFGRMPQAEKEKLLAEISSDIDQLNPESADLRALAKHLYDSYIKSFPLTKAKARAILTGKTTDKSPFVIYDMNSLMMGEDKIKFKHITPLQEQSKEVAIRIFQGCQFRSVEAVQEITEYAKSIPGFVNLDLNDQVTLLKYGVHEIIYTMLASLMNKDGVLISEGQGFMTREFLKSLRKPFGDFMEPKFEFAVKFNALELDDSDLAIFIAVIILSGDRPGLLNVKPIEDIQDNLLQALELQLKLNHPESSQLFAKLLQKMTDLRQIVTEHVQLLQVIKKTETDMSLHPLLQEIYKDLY
Procedure, shortened: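 Agonist activity was taken from a beta-lactamase reporter (FRET substrate, 1 h at room temperature) in HEK293H cells carrying a PPARg UAS-bla construct. Compounds in DMSO were incubated 17 h at 37C after a 5 h cell pre-incubation.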

[5] = molecular target: Peroxisome proliferator-activated receptor gamma (Homo sapiens) (UniProt P37231); test: qHTS assay to identify small molecule antagonists of the peroxisome proliferator-activated receptor gamma (PPARg) signaling pathway (AID 743191; calls by dose curve; further: nearly all actives have a fitted effect of over 30% in size; further: potency means the concentration at half of the fitted maximal effect)
Procedure, shortened: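 Beta-lactamase reporter under UAS control in HEK293H PPARg-bla cells; compound treatment 17 h at 37C. Read-out: fluorescence intensity after 1 h room-temperature incubation with LiveBLAzer B/G FRET substrate.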

[6] = qHTS assay to identify small molecule antagonists of the peroxisome proliferator-activated receptor gamma (PPARg) signaling pathway - cell viability counter screen (AID 743194); further: nearly all actives have a fitted effect of over 55% in size
Procedure, shortened: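 Viability was measured as CellTiter-Glo luminescence in GeneBLAzer PPARg UAS-bla HEK293H cells. These cells had been exposed 17 h at 37 C to compounds together with rosiglitazone at 50 nM final, with the beta-lactamase readout taken in the same wells.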

[7] = qHTS assay for small molecule agonists of the antioxidant response element (ARE) signaling pathway (AID 743202; active means well fitted activation curve with a large enough effect in the signal ratio in the repeat runs, not every such curve was filed as active; the % refers to the signal ratio)
Procedure, shortened: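 After 16 hours of compound treatment at 37 C, HepG2 cells with a stably integrated ARE-driven beta-lactamase reporter were loaded 2 hours at room temperature with LiveBLAzer B/G FRET substrate and fluorescence intensity measured.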

[8] = qHTS assay for small molecule activators of the heat shock response signaling pathway - cell viability counter screen (AID 743209); further: nearly all actives have a fitted effect of over 50% in size
Procedure, shortened: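 Cytotoxicity counter screen run in the same wells as the heat-shock bla reporter assay: HeLa HSE-bla cells, 5 h compound exposure at 37 C, viability read by CellTiter-Glo luminescence.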

[9] = qHTS assay for small molecule activators of the heat shock response signaling pathway (AID 743210; active means well fitted activation curve with a large enough effect in the signal ratio in the repeat runs, with a control signal flat, not every such curve was filed as active; the % refers to the signal ratio; further: series mostly up to about 63 µM)
Procedure, shortened: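 Compound exposure lasted 5 h at 37 C in HeLa cells carrying a heat-shock-element-driven beta-lactamase reporter. Read-out: fluorescence intensity after 2.5 h room-temperature loading with LiveBLAzer B/G FRET substrate.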

[10] = qHTS assay to identify small molecule agonists of the peroxisome proliferator-activated receptor delta (PPARd) signaling pathway - cell viability counter screen (AID 743211); further: nearly all actives have a fitted effect of over 55% in size; further: potency means the concentration at half of the fitted maximal effect
Procedure, shortened: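 Read-out: CellTiter-Glo luminescence, 30 min RT, measured in the same wells as the beta-lactamase reporter. Cells: GeneBLAzer PPAR delta UAS-bla HEK293H, 3000 cells/well, compound exposure 17 h at 37C.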

[11] = qHTS assay to identify small molecule antagonists of the peroxisome proliferator-activated receptor delta (PPARd) signaling pathway - cell viability counter screen (AID 743213); further: nearly all actives have a fitted effect of over 50% in size
Procedure, shortened: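 HEK293H PPARd UAS-bla cells, 5 h pre-incubation, compound + L165041 300 nM final, 17 h 37 C; B/G FRET substrate 2 h RT; then CellTiter-Glo 30 min RT, luminescence.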

[12] = molecular target: Peroxisome proliferator-activated receptor delta (Homo sapiens) (UniProt Q03181); test: qHTS assay to identify small molecule antagonists of the peroxisome proliferator-activated receptor delta (PPARd) signaling pathway (AID 743215; active means well fitted inhibition curve with a large enough effect in the signal ratio in the repeat runs, not every such curve was filed as active; the % refers to the signal ratio;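 further: cells stimulated with agonist L165041 at 300 nM final during compound exposure; series mostly up to about 62 µM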)
Peroxisome proliferator-activated receptor delta (Homo sapiens), sequence (Q03181 whole entry, looked up): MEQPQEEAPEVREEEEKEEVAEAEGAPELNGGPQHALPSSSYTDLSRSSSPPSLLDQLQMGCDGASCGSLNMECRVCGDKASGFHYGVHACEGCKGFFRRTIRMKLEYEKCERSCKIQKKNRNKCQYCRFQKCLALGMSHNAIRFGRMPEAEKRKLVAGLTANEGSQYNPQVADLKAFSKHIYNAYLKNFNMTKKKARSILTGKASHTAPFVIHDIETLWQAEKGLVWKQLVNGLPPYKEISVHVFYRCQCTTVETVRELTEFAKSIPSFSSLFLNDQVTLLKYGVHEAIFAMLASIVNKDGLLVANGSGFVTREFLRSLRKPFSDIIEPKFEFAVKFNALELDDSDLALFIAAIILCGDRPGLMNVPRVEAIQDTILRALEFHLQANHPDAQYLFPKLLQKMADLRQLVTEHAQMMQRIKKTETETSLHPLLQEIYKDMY
Procedure, shortened: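 Agonist L165041 (300 nM final) added with compound to PPARd-bla HEK293H UAS-bla reporter cells; 17 h incubation at 37 C. Read-out: LiveBLAzer FRET substrate, 2 h at room temperature, fluorescence intensity.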

[13] = molecular target: Bile acid receptor (Homo sapiens) (UniProt Q96RI1); test: qHTS assay to identify small molecule antagonists of the farnesoid-X-receptor (FXR) signaling pathway (AID 743217; active means well fitted inhibition curve with a large enough effect in the signal ratio in the repeat runs, not every such curve was filed as active; the % refers to the signal ratio)
Bile acid receptor (Homo sapiens), sequence (Q96RI1 whole entry, looked up): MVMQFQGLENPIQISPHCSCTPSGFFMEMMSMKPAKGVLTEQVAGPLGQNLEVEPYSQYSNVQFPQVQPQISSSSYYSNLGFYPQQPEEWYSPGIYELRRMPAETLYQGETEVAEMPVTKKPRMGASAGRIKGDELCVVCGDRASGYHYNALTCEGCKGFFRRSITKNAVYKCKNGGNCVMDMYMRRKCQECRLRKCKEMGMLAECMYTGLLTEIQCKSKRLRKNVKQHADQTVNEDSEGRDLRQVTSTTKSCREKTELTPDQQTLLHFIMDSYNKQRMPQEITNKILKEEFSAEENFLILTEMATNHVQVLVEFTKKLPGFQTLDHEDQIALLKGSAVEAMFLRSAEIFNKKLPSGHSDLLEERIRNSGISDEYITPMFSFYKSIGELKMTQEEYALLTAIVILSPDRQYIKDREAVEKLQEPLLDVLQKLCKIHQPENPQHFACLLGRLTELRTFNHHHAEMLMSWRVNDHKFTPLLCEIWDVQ
Procedure, shortened: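 Antagonist mode: chenodeoxycholic acid at 50 uM final stimulates a UAS-driven beta-lactamase reporter in HEK 293T FXR-bla cells during 16 h, 37C compound exposure. Read-out is FRET substrate fluorescence after 2 h at room temperature.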

[14] = qHTS assay to identify small molecule agonists of the farnesoid-X-receptor (FXR) signaling pathway - cell viability counter screen (AID 743218); further: nearly all actives have a fitted effect of over 45% in size
Procedure, shortened: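 Viability counter screen in the same wells: CellTiter-Glo luminescence, 30 min room-temperature incubation, measured after the beta-lactamase read. Cells were GeneBLAzer FXR-UAS-bla HEK 293T, compound-treated 16 h at 37C.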

[15] = molecular target: Bile acid receptor (Homo sapiens) (UniProt Q96RI1); test: qHTS assay to identify small molecule agonists of the farnesoid-X-receptor (FXR) signaling pathway (AID 743220; active means well fitted activation curve with a large enough effect in the signal ratio in the repeat runs, not every such curve was filed as active; the % refers to the signal ratio)
Procedure, shortened: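 FXR-UAS-bla HEK 293T cells carrying a UAS-driven beta-lactamase reporter were plated for 5 h at 37C/5% CO2, then exposed to DMSO-dissolved Tox21 10K compounds for 16 h at 37C. A LiveBLAzer B/G FRET substrate was loaded for 2 h at room temperature before fluorescence reading.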

[16] = qHTS assay to identify small molecule antagonists of the farnesoid-X-receptor (FXR) signaling pathway - cell viability counter screen (AID 743221; active means well fitted cell-killing curve with a large enough effect in the repeat runs, not every such curve was filed as active; further: nearly all actives have a fitted effect of over 50% in size)
Procedure, shortened: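 HEK 293T FXR-bla cells, 5 h pre-incubation; compound + CDCA 50 uM final, 16 h, 37 C; beta-lactamase FRET read first, then CellTiter-Glo luminescence, 30 min RT.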

[17] = qHTS assay for small molecule agonists of the antioxidant response element (ARE) signaling pathway - cell viability counter screen (AID 743203; calls by dose curve; further: nearly all actives have a fitted effect of over 55% in size)
Procedure, shortened: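 Viability counter screen: CellTiter-Glo luminescence, read after 30 min at room temperature, in ARE-bla HepG2 wells. Compound exposure lasted 16 h at 37C/5% CO2, following a 5 h pre-incubation of the cells after plating.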

[18] = molecular target: Vitamin D3 receptor (Homo sapiens) (UniProt P11473); test: qHTS assay to identify small molecule agonists of the vitamin D receptor (VDR) signaling pathway (AID 743222; calls by dose curve)
Vitamin D3 receptor (Homo sapiens), sequence (P11473 whole entry, looked up): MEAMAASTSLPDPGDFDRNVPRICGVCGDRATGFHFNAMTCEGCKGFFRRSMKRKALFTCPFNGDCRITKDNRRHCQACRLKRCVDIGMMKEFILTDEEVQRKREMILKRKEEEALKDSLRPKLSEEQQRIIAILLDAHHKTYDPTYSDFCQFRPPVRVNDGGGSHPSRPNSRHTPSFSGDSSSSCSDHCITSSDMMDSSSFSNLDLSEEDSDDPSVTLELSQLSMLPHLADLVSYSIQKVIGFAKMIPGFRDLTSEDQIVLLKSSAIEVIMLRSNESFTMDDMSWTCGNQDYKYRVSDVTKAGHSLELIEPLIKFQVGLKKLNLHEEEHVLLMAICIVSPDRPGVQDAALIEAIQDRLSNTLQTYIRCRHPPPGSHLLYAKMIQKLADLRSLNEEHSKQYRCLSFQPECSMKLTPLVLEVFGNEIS
Procedure, shortened: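 Agonist mode, beta-lactamase reporter: fluorescence from LiveBLAzer B/G FRET substrate (2 h, room temperature) read after 16 h compound treatment at 37 C of VDR-bla cells, which were pre-incubated 4 h after seeding.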

[19] = molecular target: Vitamin D3 receptor (Homo sapiens) (UniProt P11473); test: qHTS assay to identify small molecule antagonists of the vitamin D receptor (VDR) signaling pathway (AID 743223; active means well fitted inhibition curve with a large enough effect in the signal ratio in the repeat runs, not every such curve was filed as active; the % refers to the signal ratio)
Procedure, shortened: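 Beta-lactamase reporter read-out: FRET substrate fluorescence after 2 h at room temperature, following 16 h exposure of VDR-bla cells to test compound plus 3 nM (final) 1alpha,25-dihydroxyvitamin D3 agonist at 37C.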

[20] = molecular target: Peroxisome proliferator-activated receptor delta (Homo sapiens) (UniProt Q03181); test: qHTS assay to identify small molecule agonists of the peroxisome proliferator-activated receptor delta (PPARd) signaling pathway (AID 743212; calls by dose curve)
Procedure, shortened: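 Beta-lactamase reporter readout: a ratiometric FRET signal from the LiveBLAzer substrate after 2 h at room temperature. Compound exposure at 37 °C in PPARδ-bla HEK293H cells driven by an upstream activator sequence.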

Measured: Potency

CN(CC1(C)CCCO1)S(=O)(=O)c1ccc(Cl)c(S(N)(=O)=O)c1 (stereo not given)
not listed: [17] | [18] | [19] | [20]
inactive: all other assays above

CC1(C)O[C@@H]2C[C@H]3[C@@H]4CCC5=CC(=O)CC[C@]5(C)[C@@]4(F)[C@@H](O)C[C@]3(C)[C@]2(C(=O)CCl)O1
not listed: [7] | [9] | [12] | [14] | [15] | [19] | [20]
inactive: all other assays above

COC(C)CCO (stereo not given)
not listed: [12] | [13] | [14] | [15] | [17] | [20]
inactive: all other assays above

CCCCCCCCc1ccc(S(=O)(=O)O)cc1
active: [5] 43.3 µM | [10] 43.3 µM
not listed: [7] | [11] | [20]
inactive: all other assays above

Cc1nnc(SCC2=C(C(=O)O)N3C(=O)[C@@H](NC(=O)Cn4cnnn4)[C@H]3SC2)s1
not listed: [7] | [10] | [13] | [15] | [18] | [19] | [20]
inactive: all other assays above

C=CCCC=C
not listed: [9] | [11] | [18] | [19]
inactive: all other assays above

COc1ccc2nc(NC(=O)Nc3ccccc3)sc2c1
active: [2] 10.6 µM
not listed: [7] | [9] | [12] | [13] | [15] | [20]
inactive: all other assays above

C=CC1CO1 (stereo not given)
not listed: [10] | [12] | [13] | [15] | [19] | [20]
inactive: all other assays above

COc1ccccc1OCC(O)COC(N)=O (stereo not given)
not listed: [13] | [14] | [15] | [17] | [18] | [19] | [20]
inactive: all other assays above

CCN1CC(CCN2CCOCC2)C(c2ccccc2)(c2ccccc2)C1=O (stereo not given)
not listed: [7] | [12] | [14] | [19]
inactive: all other assays above

O=C1N(c2ccccc2)c2ccccc2C1(Cc1ccncc1)Cc1ccncc1
not listed: [7] | [9] | [11] | [13] | [14] | [15] | [19]
inactive: all other assays above

CC(C)c1ccccc1
not listed: [8] | [9] | [10] | [11] | [12] | [14] | [18] | [20]
inactive: all other assays above

CC(=O)OC1C2(C)CCC(C2)C1(C)C (stereo not given)
not listed: [7] | [14] | [17] | [18] | [19]
inactive: all other assays above

O=S(=O)(O)C(F)(F)F
not listed: [7] | [13] | [15]
inactive: all other assays above

CCCCc1ccc2nc(NC(=O)OC)[nH]c2c1
active: [2] 1.01 µM
not listed: [7] | [9] | [10] | [12] | [13] | [17] | [19] | [20]
inactive: all other assays above
